Some compounds were tested as several samples or in several runs, with calls that do not always agree. Active and inactive are the calls of the source. How the source made its calls: active means hit-call score of the fitted dose curve at least 0.9, where 1 is the maximum; inactive means score below 0.9.

This test is described as follows: BSK_4H_Eotaxin3: BioMAP Diversity Plus: 4H Assay for Eotaxin 3 Biomarker Activity (AID 2283000). To be noted: primary human endothelial cells (HUVEC); actives raise or lower the signal. The procedure:
BSK_4H is a cell-based, multiplexed-readout assay that uses umbilical vein endothelium, a human vascular primary cell, with measurements taken at 24 hours after chemical dosing in a 96-well plate.BSK_4H_Eotaxin3 is an assay component measured in the BSK_4H assay. It measures Eotaxin-3 antibody related to regulation of gene expression using ELISA technology.Data from the assay component BSK_4H_Eotaxin3 was analyzed into 1 assay endpoint. This assay endpoint, BSK_4H_Eotaxin3, was analyzed with bidirectional fitting relative to DMSO as the negative control and baseline of activity. Using a type of binding reporter, gain or loss-of-signal activity can be used to understand changes in the signaling as they relate to the gene CCL26. Furthermore, this assay endpoint can be referred to as a primary readout, because this assay has produced multiple assay endpoints where this one serves a signaling function. To generalize the intended target to other relatable targets, this assay endpoint is annotated to the cytokine intended target family, where the subfamily is chemotactic factor.
The levels of cell surface (or secreted, indicated by the prefix "s") biomarker endpoints were measured by ELISA. Overt cytotoxicity to cells in confluent adherent cultures (all systems other than the BT system) was assessed by measuring total protein levels using sulforhodamine B (SRB) staining in parallel cultures at the time of biomarker measurements, indicated as SRB endpoints. For proliferation assays for adherent cell types, individual cell types are cultured at sub-confluence and relative cell numbers quantified by SRB staining at time points optimized for each system (48 h: 3C and CASM3C systems; 72 h: BT and HDF3CGF systems; 96 h: SAg system). SRB was performed by staining cells with 0.1% SRB after fixation with 10% TCA and reading wells at 560 nm.Viability and proliferation of PBMC (T cells) was quantified by Alamar Blue reduction for the SAg and BT systems. For PBMC viability (referred to as PBMC Cytotoxicity within the assay endpoint names), cells were plated (75,000/well in a 96-well plate) and then chemical samples added for 1 h before addition of activators, SEB and TSST-1 (20 ng/mL final concentration each). Cells were incubated for 90 h. Then, Alamar Blue (20 uL/well) (Invitrogen, Cat DAL1100) was added for 6 h, and the plates were read with a fluorescence microplate reader at 546/580 nm (excitation/emission). For PBMC proliferation, cells were plated and activated as above but incubated for only 16 h prior to addition of Alamar Blue. Plates were read after 6 h.
As to `ClC1(Cl)C2(Cl)C3(Cl)C4(Cl)C(Cl)(Cl)C5(Cl)C3(Cl)C1(Cl)C5(Cl)C24Cl` (stereo not given), the result was inactive.

Turning to `BrCCBr`, the result was inactive.

Regarding `O=C(Nc1ccc2[nH]ccc2c1)c1cc2cc(F)ccc2n1Cc1cccc(F)c1`, the concentration at half-maximal activity (AC50) was 11.1 µM (active).

As to `CCOP(=S)(OCC)Oc1ccc(S(C)=O)cc1` (stereo not given), the outcome was inactive.

With `Nc1ccc(-c2ccc(N)c(Cl)c2)cc1Cl`, the AC50 is 1.93 µM (active).

With `CCNc1nc(NC(C)(C)C)nc(SC)n1`, the result was inactive.

Turning to `CC(=O)[O][Hg][c]1ccccc1`, the AC50 was 1.78 µM (active).

For `O=C(O)C(F)(F)C(F)(F)C(F)(F)C(F)(F)C(F)(F)C(F)(F)C(F)(F)C(F)(F)C(F)(F)C(F)(F)F`, the AC50 was 33.4 µM (active) and the outcome was inactive.

`C=CC(=O)OCCCCCC(C)C`: the result was inactive.

Regarding `C[C@]12CCC(=O)C[C@@H]1CC[C@@H]1[C@@H]2CC[C@]2(C)[C@@H](O)CC[C@@H]12`, the outcome was inactive.

In the case of `Cc1ccccc1N`, the outcome was inactive.

With `COP(=S)(OC)Oc1cc(Cl)c(Cl)cc1Cl`, the AC50 is 20 µM (active).

On to `O=[N+]([O-])c1ccc2c3c(cccc13)CC2`, for which the outcome was inactive.

In the case of `CCCCCCCCC(=O)NCc1ccc(O)c(OC)c1`, the outcome was inactive.

On to `COc1cc(-c2ccc(N)c(OC)c2)ccc1N`, for which the outcome was inactive.

Take `OCc1ccco1`: the result was inactive.

As for `CC(C)(c1ccccc1)c1ccc(O)c(C(C)(C)c2ccccc2)c1`, the AC50 was 9.16 µM (active).

With `NC(=O)O`, the outcome was inactive.

`CN(C)N=O`: the outcome was inactive.

In the case of `CC(=O)C(Cl)C(=O)N(C)C` (stereo not given), the AC50 was 21.6 µM (active).

As for `ClCC(Cl)CCl`, the result was inactive.

Turning to `NC(=S)Nc1ccccc1`, the result was inactive.

With `CCCCCCCCc1ccc(O)cc1`, the AC50 is 33.5 µM (active).

For `COC[C@H](C)N(C(=O)CCl)c1c(C)csc1C`, the outcome was inactive.

Take `COC(=O)c1sccc1S(=O)(=O)NC(=O)Nc1nc(C)nc(OC)n1`: the outcome was inactive.

In the case of `ClC(Cl)=C(Cl)C(Cl)=C(Cl)Cl`, the AC50 is 36.9 µM (active).

Take `Cn1sc(Cl)cc1=O`: the AC50 is 28.2 µM (active).

With `O=c1[nH]c(=O)[nH]c(=O)[nH]1`, the outcome was inactive.

For the molecule `CC(C)(C)c1cc(O)ccc1O`, the AC50 is 27.4 µM (active).

For the molecule `CCOP(=S)(OCC)Oc1nc(Cl)c(Cl)cc1Cl`, the AC50 is 27.9 µM (active).

`O=[N+]([O-])c1ccc(O)c([N+](=O)[O-])c1`: the outcome was inactive.

Take `COC(=O)Cc1ccccc1`: the outcome was inactive.

Take `Oc1c(I)cc(I)cc1I`: the half-maximal activity concentration (AC50) was 20 µM (active).

Consider `O=S(=O)(c1ccc(Cl)cc1)c1ccc(Cl)cc1`, for which the outcome was inactive.

With `CC(C)(OO)c1ccccc1`, the result was inactive.

As for `Nc1ncc([N+](=O)[O-])s1`, the outcome was inactive.

Consider `CC12CC1(C)C(=O)N(c1cc(Cl)cc(Cl)c1)C2=O` (stereo not given), for which the result was inactive.

Consider `CCSC(C)CC1CC(=O)C(C(CC)=NOC/C=C/Cl)=C(O)C1` (stereo not given), for which the result was inactive.

For the molecule `Oc1ccc(-c2ccccc2)cc1`, the result was inactive.

Source of the values: PubChem BioAssay (EPA / NIEHS).
